About 1,200 (0.39%) of roughly 310,000 compounds were called active. These entries were drawn from the full list. Entries with a potency or affinity are not part of this list. A number with no mark means an inactive call. The rule behind the calls is not given here.

The term inhibition denotes the relative decrease from the control value, in per cent.

Large T antigen (Simian virus 40), sequence (P03070 whole entry, looked up): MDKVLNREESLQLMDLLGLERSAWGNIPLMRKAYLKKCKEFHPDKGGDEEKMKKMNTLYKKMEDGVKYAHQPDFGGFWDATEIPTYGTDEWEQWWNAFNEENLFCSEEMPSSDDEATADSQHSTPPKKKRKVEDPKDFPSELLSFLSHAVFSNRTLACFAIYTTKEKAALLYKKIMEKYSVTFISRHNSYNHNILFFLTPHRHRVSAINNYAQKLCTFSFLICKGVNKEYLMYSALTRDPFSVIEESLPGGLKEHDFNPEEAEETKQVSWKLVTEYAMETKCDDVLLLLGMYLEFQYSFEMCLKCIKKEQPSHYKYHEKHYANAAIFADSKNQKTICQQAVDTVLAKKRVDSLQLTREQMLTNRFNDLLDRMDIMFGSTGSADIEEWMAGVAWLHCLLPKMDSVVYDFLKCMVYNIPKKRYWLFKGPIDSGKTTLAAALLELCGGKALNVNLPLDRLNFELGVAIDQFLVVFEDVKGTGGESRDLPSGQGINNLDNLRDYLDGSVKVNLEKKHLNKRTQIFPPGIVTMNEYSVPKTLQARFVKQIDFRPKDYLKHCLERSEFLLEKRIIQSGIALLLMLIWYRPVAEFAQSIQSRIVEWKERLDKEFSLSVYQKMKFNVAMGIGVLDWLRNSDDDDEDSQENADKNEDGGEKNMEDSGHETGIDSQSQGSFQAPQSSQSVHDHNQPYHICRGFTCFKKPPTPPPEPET

This assay concerns the target Large T antigen (Simian virus 40) (UniProt P03070). The experiment in a line: SV40 large T antigen inhibitors, biochemical (AID 1903). Conditions: SV40 large T antigen ATPase/helicase inhibition assay; at 20 µM; stronger effect = higher value.
Take `Cn1c(CNC(=O)C(Cc2ccccc2)NC(=O)c2cccc(F)c2)cc(=O)n(C)c1=O` (stereo unspecified): the inhibition is -0.65%.

As for `O=C(NNC(=O)c1ccc[nH]1)c1cc(Cl)cc(Cl)c1`, the inhibition was 10.3%.

Turning to `COc1ccccc1C(=O)NNC(=O)c1ccc(NS(=O)(=O)c2cccs2)cc1`, the inhibition was 16.7%.

For `O=S(=O)(c1ccccc1)N1CCN(Cc2ccc(Cl)cc2)CC1`, the inhibition was 10.3%.

For the compound `O=C1CCCC/C1=C/Nc1cccc(C(F)(F)F)c1`, the inhibition is 18.4%.

In the case of `CC1SCC(NC(=O)c2ccccc2Cl)CS1` (stereo unspecified), the inhibition was 8.46%.

In the case of `CC(=O)OCCN1C(=O)c2cccc3cc([N+](=O)[O-])cc(c23)C1=O`, the inhibition is 14.1%.

For the compound `Cc1ccc(-c2[nH]ncc2C(=O)c2ccc(Br)cc2)c(O)c1`, the inhibition was 7.57%.

As for `CCCN1C(=O)C(NC(=O)c2ccncc2)(C(F)(F)F)C2=C1CC(C)(C)CC2=O` (stereo unspecified), the inhibition was -1.41%.

`Cc1ccc(/C=C/c2onc(C)c2S(=O)(=O)N2CCC(C(=O)NC(C)(C)C)CC2)cc1`: the inhibition is 2.7%.

Consider `CC(C)C(=O)Nc1cccc(-c2csc(-c3ccccc3)n2)c1`, for which the inhibition is -59.4%.

Consider `CC(C)C(=O)Nc1ccc(-c2csc(-c3ccccc3)n2)cc1`, for which the inhibition is 1.63%.

Consider `CCOC(=O)Cc1csc(NC(=O)/C=C/c2cccc(Br)c2)n1`, for which the inhibition is -3.33%.

`COc1cc(C(=O)Nn2c(C)nc3ccccc3c2=O)cc(OC)c1OC`: the inhibition was 7.45%.

As to `COc1ccc(/C=C2/C(=N)N3N=C(CC(=O)N4CCCC4)SC3=NC2=O)cc1OC`, the inhibition is 14.2%.

On to `CC(C)c1ccc(/C=C2\C(=N)N3N=C(CC(=O)N4CCCCC4)SC3=NC2=O)cc1`, for which the inhibition is 36.9%.

For the compound `CSc1ccc(/C=C2\C(=N)N3N=C(CC(=O)N4CCCCC4)SC3=NC2=O)cc1`, the inhibition was 26.3%.

Turning to `CSc1ccc(/C=C2/C(=N)N3N=C(CC(=O)N4CCCC4)SC3=NC2=O)cc1`, the inhibition was 12.1%.

In the case of `Cc1ccc(/C=C2/C(=N)N3N=C(CC(=O)N4CCCC4)SC3=NC2=O)cc1`, the inhibition is 30.2%.

Regarding `C=CCOc1ccc(/C=C2/C(=N)N3N=C(CC(=O)N4CCCC4)SC3=NC2=O)cc1OC`, the inhibition is 11.3%.

Regarding `CCc1ccc(/C=C2\C(=N)N3N=C(CC(=O)N4CCCCC4)SC3=NC2=O)cc1`, the inhibition was 10.1%.

On to `Cc1ccc(/C=C2\C(=N)N3N=C(CC(=O)N4CCCCC4)SC3=NC2=O)cc1`, for which the inhibition was 26.9%.

As for `COc1cc([N+](=O)[O-])ccc1NC(=O)CCCOc1cc(C)ccc1C`, the inhibition is 8.46%.

As to `CCOC(=O)c1nn(-c2ccc(Cl)cc2)c2nc(Nc3ccccc3)cc(=O)n12`, the inhibition was 5.22%.

Take `COc1ccc(C(=O)Nc2ccc(C)cc2C(=O)c2ccccc2)c(OC)c1`: the inhibition is 5.96%.

As for `Cc1ccccc1CNC(=O)c1ccccc1N`, the inhibition was 14.8%.

Take `CCn1cc(/C=C/C(=O)Nc2ccn(Cc3c(F)c(F)c(F)c(F)c3F)n2)cn1`: the inhibition is -8.72%.

Take `NC(=O)c1ccc(NC(=O)CSc2cn(CC(=O)N3CCOCC3)c3ccccc23)cc1`: the inhibition was 2.11%.

In the case of `COc1ccc(Nc2ccc(Cl)nn2)cc1`, the inhibition is 17.6%.

On to `C/C(=N\Nc1ncc(Br)cn1)c1cccc([N+](=O)[O-])c1`, for which the inhibition was 10.7%.

As to `N=C1/C(=C\c2ccc(Br)o2)C(=O)N=C2SC(CC(=O)N3CCOCC3)=NN12`, the inhibition is 36.3%.

Take `Cc1ccc(/C=C2/C(=N)N3N=C(CC(=O)N4CCCC4)SC3=NC2=O)o1`: the inhibition is -4.18%.

Consider `Cc1cccc(C(=O)NNC(=O)CCn2nnc3ccccc32)c1`, for which the inhibition was 1.08%.

`COCc1cc(C)nc(SCC(=O)Oc2ccccc2)c1C#N`: the inhibition is 15.3%.

As to `COCc1cc(C)nc(SCC(=O)Oc2ccc(Cl)cc2)c1C#N`, the inhibition was 16%.

With `Cc1cc(C(F)(F)F)nn1Cc1n[nH]c(=S)n1-c1ccc(F)cc1`, the inhibition was 15.9%.

Turning to `CS(=O)(=O)c1ccc(Cl)c(NC(=O)C2CCCN(C(=O)c3ccc(Cl)cc3)C2)c1` (stereo unspecified), the inhibition is 6.85%.

Consider `COc1ccc(C(=O)NC(C(=O)NCC(=O)Nc2c(C)cccc2C)C(C)C)cc1` (stereo unspecified), for which the inhibition was 3.58%.

Take `Cc1nn(CC(=O)N2CCOCC2)c(=O)c2nn(-c3ccccc3)c(C)c12`: the inhibition was 1.18%.

Turning to `COc1cc(O)c(C(CCN2CCN(c3ccccc3)CC2)c2ccc3c(c2)OCO3)c(OC)c1` (stereo unspecified), the inhibition is 7.18%.

With `CC(=O)Oc1cc2oc(=O)cc(C)c2cc1Cl`, the inhibition is 14.8%.

Turning to `CC(=O)Oc1ccc2c(C)cc(=O)oc2c1`, the inhibition was 17%.

For the compound `Fc1ccc(/C=N/NC(=S)Nc2cccnc2)cc1`, the inhibition is 7.01%.

`CC(C)N(C(=S)Nc1cccnc1)c1ccccc1`: the inhibition is 12.6%.

Take `CC(C)(C)c1ccc(/C=N/NC(=S)Nc2cccnc2)cc1`: the inhibition is 9.92%.

Take `COc1ccc(O)c(/C=N/NC(=S)Nc2cccnc2)c1`: the inhibition was 25.1%.

On to `CN(C(=S)Nc1ccc(Oc2ccccc2)cc1)c1ccc(O)cc1`, for which the inhibition was 21.8%.

`Fc1cccc(F)c1/C=N/NC(=S)Nc1cccnc1`: the inhibition was 24.5%.

For `NC(=O)c1ccc(NC(=O)CCCNC(=O)c2ccc(Cl)cc2)cc1`, the inhibition was 8.64%.

With `CCc1ccc(C2=NNC(=Nc3cccc(S(=O)(=O)N(C)C)c3)SC2)cc1`, the inhibition was 4.35%.

As for `CCC(C)N(C(=O)c1csnn1)C(C(=O)NC1CCCC1)c1c(F)cccc1Cl` (stereo unspecified), the inhibition is 7.33%.

Take `CCN(CC)CCNC(=O)c1ccc(NC(=O)c2ccc(C(=O)c3ccccc3)cc2)cc1`: the inhibition was 37.6%.

For the compound `O=C(NCCc1c[nH]c2ccccc12)C(=O)NCC1OCCCN1S(=O)(=O)c1ccccc1` (stereo unspecified), the inhibition is 16.5%.

On to `Cc1ccc(S(=O)(=O)N2CCOC2CNC(=O)C(=O)NCCc2c[nH]c3ccccc23)cc1` (stereo unspecified), for which the inhibition was -3.07%.

With `COc1ccc(O)c(C(=O)c2cnc3c(c2)c(=O)[nH]c(=O)n3C)c1`, the inhibition is 3.44%.

For `Fc1ccc(/C=N\Nc2cccc(F)c2)cc1`, the inhibition was 8.31%.

On to `Cc1ccc(N(C(=O)Cc2c[nH]c3ccccc23)C(C(=O)NC2CCCCC2)c2ccco2)cc1` (stereo unspecified), for which the inhibition was -1.52%.

As to `CN(C)CCCOc1ccc2c(c1)Sc1ccccc1CC2=O`, the inhibition was -4.85%.

Turning to `O=C1c2c(O)cc(O)cc2O[C@H](c2ccc(O)c(O)c2)[C@H]1O`, the inhibition was 7.35%.

`Oc1cc(O)c2c(c1)O[C@H](c1ccc(O)c(O)c1)[C@H](O)C2`: the inhibition was 37.1%.

For the compound `O=C(O[C@@H]1Cc2c(O)cc(O)cc2O[C@@H]1c1cc(O)c(O)c(O)c1)c1cc(O)c(O)c(O)c1`, the inhibition was -0.22%.

As for `O=C1c2c(O)cc(O)cc2O[C@H](c2ccc(O)c(O)c2)[C@@H]1O`, the inhibition is 5.87%.

`COc1cc(C(=S)N2CCOCC2)cc(OC)c1OS(=O)(=O)c1ccc(C)cc1`: the inhibition is 3.46%.

Take `Cc1csc(Sc2ccc([N+](=O)[O-])cc2C(=O)OCC(=O)NC2CCCC(C)C2C)n1` (stereo unspecified): the inhibition was 16.8%.

As for `CC(C)C(=O)NNC(=O)c1csc(CS(=O)(=O)c2ccc(Cl)cc2)n1`, the inhibition is 9.42%.

Take `Cc1cnc(C(=O)NC2CCSc3ccccc32)cn1` (stereo unspecified): the inhibition is 9.84%.

In the case of `CC(C)[C@@H]1CC[C@@H](C)c2c(-c3ccccc3)n[nH]c21`, the inhibition was -1.85%.

For `CN1CCc2cccc3c2[C@@H]1Cc1ccc(O)c(O)c1-3`, the inhibition was 39.9%.

As for `CN1CCC(=C2c3ccccc3C(O)c3ccccc32)CC1` (stereo unspecified), the inhibition is 5.26%.

Regarding `COc1c(O)ccc2c1CN1CCc3cc4c(cc3C1C2)OCO4` (stereo unspecified), the inhibition was 58.7%.

Consider `COc1ccc2c(c1O)-c1ccccc1CCN(C)C2`, for which the inhibition was 20.8%.

`COc1cc2c(cc1OC)C(Cc1ccc(O)cc1)N(C)CC2` (stereo unspecified): the inhibition was 2.71%.

Turning to `CN1CCc2cc3c(c4c2[C@H]1[C@H](O)c1ccccc1-4)OCO3`, the inhibition was 14.8%.

Consider `CCC(C)NCCC(=O)Nc1ccc(Cl)c(S(=O)(=O)Nc2ccc(Cl)cc2)c1` (stereo unspecified), for which the inhibition is 7.37%.

For the compound `O=C(Nc1cccc(-c2nn[nH]n2)c1)c1ccc(Cl)s1`, the inhibition was 8.59%.

Regarding `Cc1cc(C(=O)Nc2cccc(C(=O)O)c2)c(C)o1`, the inhibition was 4.39%.

As to `CC(C)(C)c1cc(N)n(-c2ccc(C(=O)O)cc2)n1`, the inhibition was 11.4%.

Consider `COc1ccc(NC(=O)C/C(C)=N/NC(=O)c2cnccn2)cc1`, for which the inhibition is -3.03%.

`C/C(CC(=O)Nc1ccccn1)=N\NC(=O)c1ccc2ccccc2c1`: the inhibition was -45.2%.

In the case of `CCC(=O)N/N=C(\C)CC(=O)Nc1ccc2ccccc2c1`, the inhibition was 11.7%.

On to `C/C(CC(=O)Nc1ccc(N(C)C)cc1)=N\NC(=O)c1ccc(F)cc1`, for which the inhibition is 29.8%.

As to `C/C(CC(=O)Nc1ccc(N(C)C)cc1)=N\NC(=O)c1ccc(C(C)(C)C)cc1`, the inhibition was 9.71%.

Take `C/C(CC(=O)Nc1ccc(N(C)C)cc1)=N\NC(=O)c1ccccn1`: the inhibition is 28.2%.

Regarding `Cc1ccc(N(Cc2ccc(C(=O)Nc3c(C)n(C)n(-c4ccccc4)c3=O)cc2)S(C)(=O)=O)cc1C`, the inhibition is 9.36%.

For the compound `O=C1[C@@H]2Cc3c([nH]c4ccccc34)C(c3ccccc3)N2C(=O)CN1CCO` (stereo partly specified), the inhibition is 9.64%.

Consider `CCC(C)NC(=O)CCc1nnc2ccc(N3CCC(C)CC3)nn12` (stereo unspecified), for which the inhibition is 6.91%.

Consider `O=S(=O)(O)c1cccc(N=Nc2c(O)ccc3ccccc23)c1`, for which the inhibition was 7.77%.

For `Oc1ccc(Cl)cc1N=Nc1ccccc1`, the inhibition was 8.08%.

Consider `Nc1cc(S(=O)(=O)O)cc([N+](=O)[O-])c1O`, for which the inhibition is 23%.

With `Cc1ccc(N=Nc2ccc(N)cc2C)c(S(N)(=O)=O)c1`, the inhibition was 10.1%.

Turning to `C#CCOCCOCCOCCNc1nc(N2CCN(C(=O)C([C@@H](C)CC)n3cc(C(N)Cc4ccc(O)cc4)nn3)CC2)nc(N2CCN(C(=O)[C@H](CCC(=O)O)n3cc(C(N)Cc4ccc(O)cc4)nn3)CC2)n1` (stereo partly specified), the inhibition was 18.6%.

The record behind these values is PubChem BioAssay AID1903 (Southern Research Specialized Biocontainment Screening …, 2009).
